Test in all cases: DAPPL (digital affinity profiling via proximity ligation, sequencing); 10 mM Tris-HCl pH 7.5, 50 mM NaCl, 1 mM DTT, 4% glycerol, room temperature, 30 min; GST-TFs on glutathione beads, 16-mer random dsDNA library, 0.1% formaldehyde crosslink after washing; high values mean tight binding
For one assay, the target named is T1, FEV (Homo sapiens, UniProt Q99581 1-238).
T1 sequence: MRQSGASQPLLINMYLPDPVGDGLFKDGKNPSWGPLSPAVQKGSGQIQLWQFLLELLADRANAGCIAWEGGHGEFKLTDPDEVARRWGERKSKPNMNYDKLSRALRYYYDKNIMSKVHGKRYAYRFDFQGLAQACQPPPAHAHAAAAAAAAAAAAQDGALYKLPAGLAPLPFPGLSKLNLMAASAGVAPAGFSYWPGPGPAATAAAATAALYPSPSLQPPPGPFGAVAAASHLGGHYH
To be noted: protein: recombinant; tags: N-terminal GST; dsDNA, one strand shown. The method, boiled down:
(§1)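 Human transcription factors were made in yeast as GST fusions, captured on glutathione beads and barcoded with DNA. With a tag-only sample included, the pool was incubated with 200 nmole of a random double-stranded 16-mer DNA library in Tris/NaCl/DTT/glycerol buffer at room temperature for 30 min, then crosslinked with 0.1% formaldehyde after washing, ligated by proximity, amplified and sequenced. For binding signal, each hexamer's read frequency for a factor is divided by its frequency for the tag-only sample.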

The next assay addresses ETV5 (Homo sapiens, UniProt P41161 1-510). To be noted: protein: recombinant; tags: N-terminal GST; dsDNA, one strand shown. Put shortly: as §1
The next assay concerns the target HSF1 (Homo sapiens, UniProt Q00613 1-529). The note with it: protein: recombinant; tags: N-terminal GST; chain copies: 3; dsDNA, one strand shown. Put shortly: as §1
A further assay concerns the target T2, SPIC (Homo sapiens, UniProt Q8N5J4 1-248).
T2 sequence: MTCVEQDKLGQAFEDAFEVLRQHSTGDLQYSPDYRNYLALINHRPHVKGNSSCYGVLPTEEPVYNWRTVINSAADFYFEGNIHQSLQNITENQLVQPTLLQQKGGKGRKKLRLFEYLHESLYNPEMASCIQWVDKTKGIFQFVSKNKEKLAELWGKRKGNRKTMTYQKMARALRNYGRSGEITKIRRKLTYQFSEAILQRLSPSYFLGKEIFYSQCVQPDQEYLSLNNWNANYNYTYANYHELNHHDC
To be noted: protein: recombinant; tags: N-terminal GST; dsDNA, one strand shown. The method, boiled down:
as §1

The target in another assay is ELF4 (Homo sapiens, UniProt Q99607 1-663). The note with it: protein: recombinant; tags: N-terminal GST; dsDNA, one strand shown. Put shortly: as §1
In a further assay the target is T3, ELK4 (Homo sapiens, UniProt P28324-2 1-405).
T3 sequence: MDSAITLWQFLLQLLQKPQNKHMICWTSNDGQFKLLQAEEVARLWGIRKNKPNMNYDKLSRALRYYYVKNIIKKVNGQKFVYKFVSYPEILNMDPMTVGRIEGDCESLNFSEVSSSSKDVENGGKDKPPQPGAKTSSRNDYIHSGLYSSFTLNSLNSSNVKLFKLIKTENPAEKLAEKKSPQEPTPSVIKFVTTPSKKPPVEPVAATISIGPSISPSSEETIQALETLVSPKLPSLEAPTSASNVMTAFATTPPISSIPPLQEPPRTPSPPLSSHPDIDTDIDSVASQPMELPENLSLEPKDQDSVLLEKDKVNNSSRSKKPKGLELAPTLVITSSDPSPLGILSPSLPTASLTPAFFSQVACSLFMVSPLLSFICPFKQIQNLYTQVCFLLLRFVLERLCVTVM
To be noted: protein: recombinant; tags: N-terminal GST; dsDNA, one strand shown. Put shortly:
as §1

The next assay concerns the target T4, ETV2 (Homo sapiens, UniProt O00321 1-342).
T4 sequence: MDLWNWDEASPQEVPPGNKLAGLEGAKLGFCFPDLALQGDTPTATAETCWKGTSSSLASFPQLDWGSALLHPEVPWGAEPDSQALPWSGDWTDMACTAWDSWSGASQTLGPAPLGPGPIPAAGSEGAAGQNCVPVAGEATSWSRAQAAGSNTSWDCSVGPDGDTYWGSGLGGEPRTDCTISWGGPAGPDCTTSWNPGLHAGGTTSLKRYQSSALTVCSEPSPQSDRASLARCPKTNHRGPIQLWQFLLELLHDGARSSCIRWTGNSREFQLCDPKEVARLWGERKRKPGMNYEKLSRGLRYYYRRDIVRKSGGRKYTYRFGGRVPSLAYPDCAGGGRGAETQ
The note with it: protein: recombinant; tags: N-terminal GST; dsDNA, one strand shown. Put shortly:
as §1

The target in a further assay is T5, ELF3 (Homo sapiens, UniProt P78545 1-371).
T5 sequence: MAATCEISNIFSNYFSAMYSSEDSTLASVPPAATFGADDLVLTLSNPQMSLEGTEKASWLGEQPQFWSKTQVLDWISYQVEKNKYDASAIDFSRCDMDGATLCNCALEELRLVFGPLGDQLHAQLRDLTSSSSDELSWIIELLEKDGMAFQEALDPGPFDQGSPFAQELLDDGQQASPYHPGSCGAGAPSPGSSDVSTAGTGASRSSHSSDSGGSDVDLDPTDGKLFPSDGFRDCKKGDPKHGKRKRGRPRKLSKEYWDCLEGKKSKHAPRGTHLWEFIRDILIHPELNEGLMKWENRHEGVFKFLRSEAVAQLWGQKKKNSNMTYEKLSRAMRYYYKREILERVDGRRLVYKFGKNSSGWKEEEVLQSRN
The note with it: protein: recombinant; tags: N-terminal GST; dsDNA, one strand shown. The method, boiled down: as §1

A further assay concerns the target CRX (Homo sapiens, UniProt O43186 1-299). The note with it: protein: recombinant; tags: N-terminal GST; dsDNA, one strand shown. The method, boiled down:
as §1

Another assay addresses ETV1 (Homo sapiens, UniProt P50549 1-477). The note with it: protein: recombinant; tags: N-terminal GST; dsDNA, one strand shown. Put shortly:
as §1

In another assay the target is T6, ERF (Homo sapiens, UniProt P50548 1-548).
T6 sequence: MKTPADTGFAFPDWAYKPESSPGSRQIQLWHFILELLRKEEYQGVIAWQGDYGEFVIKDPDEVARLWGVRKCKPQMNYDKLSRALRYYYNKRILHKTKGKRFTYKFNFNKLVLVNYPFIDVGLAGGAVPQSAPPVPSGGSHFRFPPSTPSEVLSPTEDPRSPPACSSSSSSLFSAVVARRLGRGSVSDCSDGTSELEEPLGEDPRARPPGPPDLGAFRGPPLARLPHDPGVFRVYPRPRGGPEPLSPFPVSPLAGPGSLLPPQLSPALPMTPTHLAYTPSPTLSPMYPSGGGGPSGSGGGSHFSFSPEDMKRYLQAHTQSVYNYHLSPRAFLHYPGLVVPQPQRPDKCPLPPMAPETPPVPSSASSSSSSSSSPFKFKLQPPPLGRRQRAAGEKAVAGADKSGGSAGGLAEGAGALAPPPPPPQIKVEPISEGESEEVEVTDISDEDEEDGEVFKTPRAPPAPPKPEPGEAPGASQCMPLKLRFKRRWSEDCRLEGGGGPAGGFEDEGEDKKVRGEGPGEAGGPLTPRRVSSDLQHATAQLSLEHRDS
To be noted: protein: recombinant; tags: N-terminal GST; dsDNA, one strand shown. Put shortly: as §1

The next assay has as its target T7, ETV3L (Homo sapiens, UniProt Q6ZN32 1-361).
T7 sequence: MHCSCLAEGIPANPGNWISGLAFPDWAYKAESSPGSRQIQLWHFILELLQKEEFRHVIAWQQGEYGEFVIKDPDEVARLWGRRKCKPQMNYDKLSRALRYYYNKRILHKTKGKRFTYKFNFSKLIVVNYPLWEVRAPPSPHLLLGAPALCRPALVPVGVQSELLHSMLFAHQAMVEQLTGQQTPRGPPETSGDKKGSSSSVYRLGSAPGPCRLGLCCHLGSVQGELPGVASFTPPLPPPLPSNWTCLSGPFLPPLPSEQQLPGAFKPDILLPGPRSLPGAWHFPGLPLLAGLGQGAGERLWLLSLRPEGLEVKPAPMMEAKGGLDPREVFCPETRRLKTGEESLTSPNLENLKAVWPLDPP
To be noted: protein: recombinant; tags: N-terminal GST; dsDNA, one strand shown. The method, boiled down: as §1

For a further assay, the target named is T8, ETS2 (Homo sapiens, UniProt P15036 1-469).
T8 sequence: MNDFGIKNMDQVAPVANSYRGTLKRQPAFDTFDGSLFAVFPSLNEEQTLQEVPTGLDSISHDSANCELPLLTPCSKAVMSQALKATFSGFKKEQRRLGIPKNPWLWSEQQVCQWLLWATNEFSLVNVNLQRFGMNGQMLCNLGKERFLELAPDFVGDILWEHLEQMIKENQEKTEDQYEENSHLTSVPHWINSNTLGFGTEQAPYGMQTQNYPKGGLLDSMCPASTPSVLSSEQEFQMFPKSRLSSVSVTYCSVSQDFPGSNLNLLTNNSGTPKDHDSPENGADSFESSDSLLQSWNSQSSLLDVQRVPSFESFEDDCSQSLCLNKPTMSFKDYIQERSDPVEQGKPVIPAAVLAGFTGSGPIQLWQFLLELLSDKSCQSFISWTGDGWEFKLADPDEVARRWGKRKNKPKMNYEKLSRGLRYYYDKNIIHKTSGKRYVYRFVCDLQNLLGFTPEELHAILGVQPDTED
The note with it: protein: recombinant; tags: N-terminal GST; dsDNA, one strand shown. Put shortly: as §1

The target in a further assay is T9, SPDEF (Homo sapiens, UniProt O95238 1-335).
T9 sequence: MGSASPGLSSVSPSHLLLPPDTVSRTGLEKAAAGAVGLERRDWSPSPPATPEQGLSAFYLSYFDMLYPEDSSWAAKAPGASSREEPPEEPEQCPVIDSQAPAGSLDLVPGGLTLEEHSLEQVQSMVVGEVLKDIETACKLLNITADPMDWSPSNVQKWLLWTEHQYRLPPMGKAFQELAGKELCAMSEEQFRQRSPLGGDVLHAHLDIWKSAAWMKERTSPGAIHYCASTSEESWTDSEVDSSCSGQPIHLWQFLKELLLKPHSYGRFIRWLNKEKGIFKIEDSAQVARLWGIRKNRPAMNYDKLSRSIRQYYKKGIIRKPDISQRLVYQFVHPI
To be noted: protein: recombinant; tags: N-terminal GST; dsDNA, one strand shown. Put shortly: as §1

The target in a further assay is T10, ETV7 (Homo sapiens, UniProt Q9Y603 1-341).
T10 sequence: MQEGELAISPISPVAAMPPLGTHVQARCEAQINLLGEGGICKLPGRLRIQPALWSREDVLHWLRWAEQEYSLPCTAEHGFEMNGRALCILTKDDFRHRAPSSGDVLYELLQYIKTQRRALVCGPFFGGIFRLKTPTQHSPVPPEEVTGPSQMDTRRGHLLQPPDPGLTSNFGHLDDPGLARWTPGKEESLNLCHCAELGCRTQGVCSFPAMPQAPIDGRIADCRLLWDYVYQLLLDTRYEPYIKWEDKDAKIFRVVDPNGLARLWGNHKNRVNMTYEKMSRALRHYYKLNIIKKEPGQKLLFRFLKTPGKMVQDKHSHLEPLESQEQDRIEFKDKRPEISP
To be noted: protein: recombinant; tags: N-terminal GST; dsDNA, one strand shown. The method, boiled down: as §1

The target of the next assay is T11, ELF5 (Homo sapiens, UniProt Q9UKW6-2 1-255).
T11 sequence: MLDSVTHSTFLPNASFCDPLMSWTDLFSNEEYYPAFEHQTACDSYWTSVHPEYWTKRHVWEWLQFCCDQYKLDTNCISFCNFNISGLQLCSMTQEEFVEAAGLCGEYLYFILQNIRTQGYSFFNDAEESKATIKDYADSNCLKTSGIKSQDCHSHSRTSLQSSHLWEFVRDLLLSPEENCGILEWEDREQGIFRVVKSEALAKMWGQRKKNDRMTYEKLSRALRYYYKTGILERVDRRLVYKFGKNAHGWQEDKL
The note with it: protein: recombinant; tags: N-terminal GST; dsDNA, one strand shown. Put shortly:
as §1

Another assay has as its target T12, ETV3 (Homo sapiens, UniProt P41162-2 1-143).
T12 sequence: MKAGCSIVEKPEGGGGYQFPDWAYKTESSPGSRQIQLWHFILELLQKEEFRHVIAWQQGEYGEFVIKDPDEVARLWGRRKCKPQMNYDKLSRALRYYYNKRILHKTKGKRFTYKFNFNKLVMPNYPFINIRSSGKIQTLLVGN
To be noted: protein: recombinant; tags: N-terminal GST; dsDNA, one strand shown. Put shortly:
as §1

Another assay has as its target ETV6 (Homo sapiens, UniProt P41212 1-452). The note with it: protein: recombinant; tags: N-terminal GST; dsDNA, one strand shown. The method, boiled down:
as §1

Sequence of CRX (O43186 whole entry): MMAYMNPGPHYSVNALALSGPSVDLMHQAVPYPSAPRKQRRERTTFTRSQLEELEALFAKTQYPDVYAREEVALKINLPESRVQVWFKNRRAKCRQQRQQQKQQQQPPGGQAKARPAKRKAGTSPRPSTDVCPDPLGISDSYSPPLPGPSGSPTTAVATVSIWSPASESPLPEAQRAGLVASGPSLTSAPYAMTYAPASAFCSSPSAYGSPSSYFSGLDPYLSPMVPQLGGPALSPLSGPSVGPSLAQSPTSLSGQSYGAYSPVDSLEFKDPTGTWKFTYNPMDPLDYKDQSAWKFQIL
Sequence of ETV5 (P41161 whole entry): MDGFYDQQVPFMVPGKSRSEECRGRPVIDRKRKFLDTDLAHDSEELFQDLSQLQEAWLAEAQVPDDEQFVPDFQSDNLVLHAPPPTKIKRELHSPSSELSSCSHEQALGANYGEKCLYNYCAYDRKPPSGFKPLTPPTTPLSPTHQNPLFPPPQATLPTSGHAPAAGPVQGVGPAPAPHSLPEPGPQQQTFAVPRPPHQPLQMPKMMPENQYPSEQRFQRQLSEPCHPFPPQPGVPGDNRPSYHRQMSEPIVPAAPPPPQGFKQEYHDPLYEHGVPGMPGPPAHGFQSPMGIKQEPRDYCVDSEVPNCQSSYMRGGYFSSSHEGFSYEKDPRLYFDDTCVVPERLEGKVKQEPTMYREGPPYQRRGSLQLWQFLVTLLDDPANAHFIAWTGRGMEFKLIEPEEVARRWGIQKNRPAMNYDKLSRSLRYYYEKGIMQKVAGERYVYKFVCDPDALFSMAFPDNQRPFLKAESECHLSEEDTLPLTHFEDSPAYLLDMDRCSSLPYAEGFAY
Sequence of ETV6 (P41212 whole entry): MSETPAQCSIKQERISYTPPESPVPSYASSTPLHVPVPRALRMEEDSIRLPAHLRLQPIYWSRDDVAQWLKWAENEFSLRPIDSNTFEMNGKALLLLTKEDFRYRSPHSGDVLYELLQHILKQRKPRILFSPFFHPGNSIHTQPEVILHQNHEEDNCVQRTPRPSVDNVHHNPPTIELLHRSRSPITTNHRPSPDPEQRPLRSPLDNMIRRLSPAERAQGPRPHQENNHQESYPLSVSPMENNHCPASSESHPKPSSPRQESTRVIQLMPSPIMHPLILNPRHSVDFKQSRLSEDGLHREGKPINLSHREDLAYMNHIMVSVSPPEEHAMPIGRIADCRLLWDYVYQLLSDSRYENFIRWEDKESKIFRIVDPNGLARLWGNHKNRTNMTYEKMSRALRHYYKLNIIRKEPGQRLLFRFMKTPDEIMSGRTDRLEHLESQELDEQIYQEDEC
Sequence of ETV1 (P50549 whole entry): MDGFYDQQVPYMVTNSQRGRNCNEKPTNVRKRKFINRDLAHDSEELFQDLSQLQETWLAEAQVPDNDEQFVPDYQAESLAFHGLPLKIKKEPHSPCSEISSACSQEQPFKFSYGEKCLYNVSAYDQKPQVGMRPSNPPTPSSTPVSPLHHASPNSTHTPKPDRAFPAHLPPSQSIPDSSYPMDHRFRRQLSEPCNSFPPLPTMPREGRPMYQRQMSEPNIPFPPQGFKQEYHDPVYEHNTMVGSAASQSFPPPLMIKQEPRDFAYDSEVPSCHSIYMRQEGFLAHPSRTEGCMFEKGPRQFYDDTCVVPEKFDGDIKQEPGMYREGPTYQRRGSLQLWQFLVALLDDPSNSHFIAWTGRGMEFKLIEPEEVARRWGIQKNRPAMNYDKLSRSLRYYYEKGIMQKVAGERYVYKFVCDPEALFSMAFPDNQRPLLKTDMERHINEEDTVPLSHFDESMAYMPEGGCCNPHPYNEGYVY
Sequence of HSF1 (Q00613 whole entry): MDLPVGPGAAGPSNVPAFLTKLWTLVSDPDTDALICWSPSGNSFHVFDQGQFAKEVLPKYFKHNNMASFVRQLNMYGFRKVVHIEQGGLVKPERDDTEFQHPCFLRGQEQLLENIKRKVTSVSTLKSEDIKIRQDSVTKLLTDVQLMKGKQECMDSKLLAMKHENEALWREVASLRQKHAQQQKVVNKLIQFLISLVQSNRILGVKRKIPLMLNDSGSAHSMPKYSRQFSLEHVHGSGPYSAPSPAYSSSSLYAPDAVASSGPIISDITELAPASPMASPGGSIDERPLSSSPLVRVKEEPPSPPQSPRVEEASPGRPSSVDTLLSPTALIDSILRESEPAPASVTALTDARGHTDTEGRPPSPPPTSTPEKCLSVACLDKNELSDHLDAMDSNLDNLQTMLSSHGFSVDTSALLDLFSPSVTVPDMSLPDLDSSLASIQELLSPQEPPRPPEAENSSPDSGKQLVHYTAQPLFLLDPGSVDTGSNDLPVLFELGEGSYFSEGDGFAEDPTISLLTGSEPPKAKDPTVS
Sequence of ELF4 (Q99607 whole entry): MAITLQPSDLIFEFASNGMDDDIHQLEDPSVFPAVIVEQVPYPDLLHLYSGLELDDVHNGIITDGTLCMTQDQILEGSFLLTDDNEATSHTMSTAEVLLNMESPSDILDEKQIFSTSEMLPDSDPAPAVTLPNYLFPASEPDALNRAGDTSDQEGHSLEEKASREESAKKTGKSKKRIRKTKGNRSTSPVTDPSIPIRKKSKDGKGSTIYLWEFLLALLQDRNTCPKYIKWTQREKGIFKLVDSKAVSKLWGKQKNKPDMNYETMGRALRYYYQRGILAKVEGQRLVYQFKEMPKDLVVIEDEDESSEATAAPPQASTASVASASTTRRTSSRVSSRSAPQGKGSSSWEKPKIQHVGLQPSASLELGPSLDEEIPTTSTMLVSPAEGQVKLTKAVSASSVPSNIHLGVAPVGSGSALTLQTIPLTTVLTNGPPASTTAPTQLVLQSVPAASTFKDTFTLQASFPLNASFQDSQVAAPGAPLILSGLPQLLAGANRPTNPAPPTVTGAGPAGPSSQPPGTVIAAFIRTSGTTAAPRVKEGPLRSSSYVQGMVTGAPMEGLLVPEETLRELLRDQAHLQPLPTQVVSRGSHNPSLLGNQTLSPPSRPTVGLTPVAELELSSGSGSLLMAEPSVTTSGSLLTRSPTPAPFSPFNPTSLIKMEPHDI

As for CCAATT, the binding signal with FEV was 1.23 fold enrichment (6-mer frequency, TF over GST control); in the assay with ETV5, 1.26 fold enrichment (6-mer frequency, TF over GST control); with HSF1, 1.09 fold enrichment (6-mer frequency, TF over GST control); with SPIC, 1.31 fold enrichment (6-mer frequency, TF over GST control); with ELF4, 1.32 fold enrichment (6-mer frequency, TF over GST control); in the assay with ELK4, 1.09 fold enrichment (6-mer frequency, TF over GST control). For the same sequence, the binding signal with ETV2 was 1.27 fold enrichment (6-mer frequency, TF over GST control); with ELF3, 1.39 fold enrichment (6-mer frequency, TF over GST control); with CRX, 1.05 fold enrichment (6-mer frequency, TF over GST control); with ETV1, 1.26 fold enrichment (6-mer frequency, TF over GST control); with ERF it was 1.23 fold enrichment (6-mer frequency, TF over GST control); in the assay with ETV3L, 1.24 fold enrichment (6-mer frequency, TF over GST control). For the same sequence, the binding signal is 1.25 fold enrichment (6-mer frequency, TF over GST control) in the assay with ETS2; 1.19 fold enrichment (6-mer frequency, TF over GST control) in the assay with SPDEF; 1.21 fold enrichment (6-mer frequency, TF over GST control) with ETV7; 1.14 fold enrichment (6-mer frequency, TF over GST control) with ELF5; 1.23 fold enrichment (6-mer frequency, TF over GST control) with ETV3; 1.24 fold enrichment (6-mer frequency, TF over GST control) in the assay with ETV6.

Source of the values: PMC7862700, “An all-to-all approach to the identification of sequence-specific readers for epigenetic DNA modifications on cytosine”.
